# Test results taken from PubChem BioAssay (NCATS).
# “And” between values parts separate entries of the source, which are not always exact repeats. Equal values may be shown once. Results filed as inconclusive are left out. Entries that show only a call come without a potency. The source made the active and inactive calls. The call rests on the fitted dose curve.
# Assay: Cytotoxicity counterscreen for inhibitors of SARS-CoV-2 cell entry (AID 1645845); further: nearly all actives have a fitted effect of over 50% in size
# Settings: cell viability (SARS-CoV-2 entry assay cells); series mostly up to 57.1 µM
# Summary of the method: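 48 h compound treatment (after 1 h preincubation), HEK293-ACE2 cells, 37 C/5% CO2; ATP luminescence endpoint; normalized to cell wells and media blanks.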
row,SMILES,Potency
1,C(=C\c1ccccc1)/CN1CCN(C(c2ccccc2)c2ccccc2)CC1,inactive
2,c1ccc2[nH]c(-c3cscn3)nc2c1,inactive
3,CCCCCCCCCCCCOS(=O)(=O)O,inactive
4,OC[C@H]1O[C@@H](O[C@@H]2[C@@H](CO)O[C@](O)(CO)[C@H]2O)[C@H](O)[C@@H](O)[C@H]1O,inactive
5,CC[C@H](c1ccc(O)cc1)[C@@H](CC)c1ccc(O)cc1,inactive
6,COc1ccnc2c1CCCCC2S(=O)c1nc2ccccc2[nH]1 (configuration not stated),inactive
7,Oc1cc(O)c2c(c1)O[C@H](c1ccc(O)c(O)c1)[C@H](O)C2,inactive
8,O=C(O)c1ccccc1Nc1cc(Cl)ccc1C(=O)O,inactive
9,Cc1cccc(CN2CCN(C(c3ccccc3)c3ccc(Cl)cc3)CC2)c1 (configuration not stated),inactive
10,CCCc1nc(C)c2c(=O)[nH]c(-c3cc(S(=O)(=O)N4CCN(CC)CC4)ccc3OCC)nn12,inactive
11,C[C@H](O)C(=O)Nc1c(I)c(C(=O)NC(CO)CO)c(I)c(C(=O)NC(CO)CO)c1I,inactive
12,CCCCC(=O)O[C@]1(C(=O)CO)CC[C@H]2[C@@H]3CCC4=CC(=O)CC[C@]4(C)[C@H]3[C@@H](O)C[C@@]21C,inactive
13,CN1CCOC(c2ccccc2)c2ccccc2C1 (configuration not stated),inactive
14,COc1cc(N)c(Cl)cc1C(=O)NC1CCN(Cc2ccccc2)CC1,inactive
15,COc1ccc2c(c1)c(CC(=O)OCC(=O)O)c(C)n2C(=O)c1ccc(Cl)cc1,inactive
16,CCCCNc1ccc(C(=O)OCCN(C)C)cc1,inactive
17,CC(=O)N(CC(O)CN(C(C)=O)c1c(I)c(C(=O)NCC(O)CO)c(I)c(C(=O)NCC(O)CO)c1I)c1c(I)c(C(=O)NCC(O)CO)c(I)c(C(=O)NCC(O)CO)c1I (configuration not stated),inactive
18,c1ccc(CC2=NCCN2)cc1,inactive
19,FC(F)(F)C(Cl)Br (configuration not stated),inactive
20,CC1(C)OC[C@@H](COC(=O)CCc2ccc(OC[C@@H](O)CNCCNC(=O)N3CCOCC3)cc2)O1,inactive

row,SMILES,Potency
1,CCCCC1(COC(=O)CCC(=O)O)C(=O)N(c2ccccc2)N(c2ccccc2)C1=O,inactive
2,CCOC(CN1CCN(CC(C)C(=O)c2ccccc2)CC1)c1ccccc1 (configuration not stated),inactive
3,CCCCCCCCCCCCCCCCCCOCC(O)CO (configuration not stated),inactive
4,CCN(CC)CCNC(C(=O)OCCC(C)C)c1ccccc1 (configuration not stated),inactive
5,CCCCOc1ccc(OCCCN2CCOCC2)cc1,inactive
6,CCC(C)(C)c1ccc(CC(C)CN2C[C@@H](C)O[C@@H](C)C2)cc1 (some centres not stated),inactive
7,Cc1ccc(C(=O)Nc2ccc(S(=O)(=O)O)c3cc(S(=O)(=O)O)cc(S(=O)(=O)O)c23)cc1NC(=O)c1cccc(NC(=O)Nc2cccc(C(=O)Nc3cc(C(=O)Nc4ccc(S(=O)(=O)O)c5cc(S(=O)(=O)O)cc(S(=O)(=O)O)c45)ccc3C)c2)c1,inactive
8,CN(Cc1cc(Br)cc(Br)c1N)C1CCCCC1,inactive
9,O=C(OCc1ccccc1)c1ccc(O)cc1,inactive
10,C/C(=N/NC(=O)c1ccncc1)C(=O)O,inactive
11,CN(C)CCCOC1(Cc2ccccc2)CCCCCC1,inactive
12,O=C1c2cccc(O)c2C(=O)c2c(O)cccc21,inactive
13,CC(=O)OCC(=O)[C@@]1(O)CCC2C3CCC4=CC(=O)CC[C@]4(C)C3[C@@H](O)C[C@@]21C (some centres not stated),inactive
14,CCN(CC)CCOCCOC(=O)C1(c2ccccc2)CCCC1,inactive
15,CN1CCCN=C1COC(=O)C(O)(c1ccccc1)C1CCCCC1 (configuration not stated),inactive
16,N=C(N)c1ccc(OCCCOc2ccc(C(=N)N)cc2)cc1,inactive
17,CCNC(=O)NCCCOc1cccc(CN2CCCCC2)c1,inactive
18,COc1cc(O)c(C(=O)c2ccccc2)cc1S(=O)(=O)O,inactive
19,CN1CCN(C2=Nc3ccccc3Sc3ccc(Cl)cc32)CC1,inactive
20,C[N+]12CCC(CC1)C(OC(=O)C(O)(c1ccccc1)c1ccccc1)C2 (configuration not stated),inactive

# Assay: Primary qHTS to identify inhibitors of SARS-CoV-2 cell entry (AID 1645846); further: nearly all actives have a fitted effect of over 45% in size
# Settings: SARS-CoV-2 pseudovirus cell entry assay, luminescence; activity change, negative = inhibition: at 57.1 µM (top of the series) unless noted; series mostly up to 57.1 µM
# Summary of the method: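 Luminescence readout (Bright-Glo luciferase) 48 h after pseudoparticle addition. HEK293-ACE2 cells, 1500/well; compound pre-incubation 1 h; Normalized to spike PP and bald PP.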
SMILES,Potency,"activity change, negative = inhibition"
c1ccc2[nH]c(-c3cscn3)nc2c1,inactive,
CCCCCCCCCCCCOS(=O)(=O)O,,-9.15%
Oc1cc(O)c2c(c1)O[C@H](c1ccc(O)c(O)c1)[C@H](O)C2,,-5.55%
CCCc1nc(C)c2c(=O)[nH]c(-c3cc(S(=O)(=O)N4CCN(CC)CC4)ccc3OCC)nn12,,-31% and -14%
C[C@H](O)C(=O)Nc1c(I)c(C(=O)NC(CO)CO)c(I)c(C(=O)NC(CO)CO)c1I,,4.46%
CCCCC(=O)O[C@]1(C(=O)CO)CC[C@H]2[C@@H]3CCC4=CC(=O)CC[C@]4(C)[C@H]3[C@@H](O)C[C@@]21C,inactive,
CN1CCOC(c2ccccc2)c2ccccc2C1 (configuration not stated),inactive,
COc1ccc2c(c1)c(CC(=O)OCC(=O)O)c(C)n2C(=O)c1ccc(Cl)cc1,inactive,
CCCCNc1ccc(C(=O)OCCN(C)C)cc1,inactive,
CC(=O)N(CC(O)CN(C(C)=O)c1c(I)c(C(=O)NCC(O)CO)c(I)c(C(=O)NCC(O)CO)c1I)c1c(I)c(C(=O)NCC(O)CO)c(I)c(C(=O)NCC(O)CO)c1I (configuration not stated),inactive,
c1ccc(CC2=NCCN2)cc1,inactive,
FC(F)(F)C(Cl)Br (configuration not stated),,-18.5%
CC1(C)OC[C@@H](COC(=O)CCc2ccc(OC[C@@H](O)CNCCNC(=O)N3CCOCC3)cc2)O1,,-4.74%
CCCCC1(COC(=O)CCC(=O)O)C(=O)N(c2ccccc2)N(c2ccccc2)C1=O,inactive,
CCCCCCCCCCCCCCCCCCOCC(O)CO (configuration not stated),,2.2%
CCN(CC)CCNC(C(=O)OCCC(C)C)c1ccccc1 (configuration not stated),,-14.1%
CCCCOc1ccc(OCCCN2CCOCC2)cc1,inactive,
Cc1ccc(C(=O)Nc2ccc(S(=O)(=O)O)c3cc(S(=O)(=O)O)cc(S(=O)(=O)O)c23)cc1NC(=O)c1cccc(NC(=O)Nc2cccc(C(=O)Nc3cc(C(=O)Nc4ccc(S(=O)(=O)O)c5cc(S(=O)(=O)O)cc(S(=O)(=O)O)c45)ccc3C)c2)c1,,-17.2% [at 27.1 µM]
C/C(=N/NC(=O)c1ccncc1)C(=O)O,,-2.02%
CN(C)CCCOC1(Cc2ccccc2)CCCCCC1,,-0.0488%
O=C1c2cccc(O)c2C(=O)c2c(O)cccc21,inactive,
CC(=O)OCC(=O)[C@@]1(O)CCC2C3CCC4=CC(=O)CC[C@]4(C)C3[C@@H](O)C[C@@]21C (some centres not stated),inactive,
CN1CCCN=C1COC(=O)C(O)(c1ccccc1)C1CCCCC1 (configuration not stated),,4.25%
N=C(N)c1ccc(OCCCOc2ccc(C(=N)N)cc2)cc1,,-8.76%
CCNC(=O)NCCCOc1cccc(CN2CCCCC2)c1,inactive,
CN1CCN(C2=Nc3ccccc3Sc3ccc(Cl)cc32)CC1,,-10.6%
C[N+]12CCC(CC1)C(OC(=O)C(O)(c1ccccc1)c1ccccc1)C2 (configuration not stated),inactive,
